HCMV inh: human cytomegalovirus inhibition; HFF cells, HCMV-luciferase reporter, 72 h; hits give low values; 4.5% of 410,000 active; activity change, negative = inhibition, % at 57.5 µM; AID 1259415; in the data active = activity change below about -60%; inconclusive = no clear call, values can overlap the other calls; inactive = above about -39%
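Two compound doses tested in HFFs infected with HCMV-luciferase, MOI 1 PFU/cell, 72 h at 37C. Lysate luminescence read with OneGlo; data normalized against buffer-only and 10uM Salinomycin inhibitor controls.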
AmpC detergent: blocks E. coli AmpC beta-lactamase in detergent assay; P00811; AmpC hydrolysis of nitrocefin, absorbance 480 nm, 0.01% Triton; Potency, µM (highest dose often 114 µM), hits mostly inhibitors; 0.041% of 370,000 active; AID 485294; note: nearly all actives have a fitted effect of over 25% in size
Target sequence (P00811 whole entry, looked up): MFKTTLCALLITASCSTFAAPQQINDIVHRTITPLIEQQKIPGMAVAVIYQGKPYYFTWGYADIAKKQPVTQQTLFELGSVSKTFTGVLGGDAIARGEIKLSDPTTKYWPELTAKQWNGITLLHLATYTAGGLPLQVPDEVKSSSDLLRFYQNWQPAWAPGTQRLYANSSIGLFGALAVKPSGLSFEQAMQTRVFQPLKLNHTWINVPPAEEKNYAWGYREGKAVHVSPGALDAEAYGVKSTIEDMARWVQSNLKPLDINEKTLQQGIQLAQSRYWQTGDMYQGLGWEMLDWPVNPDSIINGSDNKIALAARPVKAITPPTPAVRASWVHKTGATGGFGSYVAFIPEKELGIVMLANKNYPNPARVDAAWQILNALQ
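AmpC (5.3 nM in the dispensed reagent) in 20 mM phosphate pH 7.0 with 0.01% (detergent screen) or 0.0001% Triton X-100 was preincubated with compounds for 15 min at room temperature. Nitrocefin was then added from an 800 uM solution, and hydrolysis was followed at 480 nm.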
HCV inh: blocks hepatitis C virus | 3.4% of 340,000 active | Huh7.5.1 HCVcc-Cre infection, luciferase reporter, 44 h | Potency, µM (series often up to 41.8 µM), hits mostly inhibitors
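Compounds are dispensed onto cells plated 4 h earlier at 1,000 per well, with HCVcc-Cre virus (about 0.5 moi) added next. Following 44 h of culture, luminescent signal is measured for 15 sec after 15 min with substrate at room temperature.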
AmpC inh no detg: blocks E. coli AmpC beta-lactamase in detergent-free assay. P00811. AmpC nitrocefin hydrolysis, absorbance 480 nm, 0.0001% Triton. Potency, µM (titrated, usually from 57.1 µM), usual class: inhibitors. 0.52% of 330,000 active. AID 485341; note: nearly all actives have a fitted effect of over 20% in size
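20 mM phosphate pH 7.0 + 0.01% (detergent screen) or 0.0001% Triton X-100; 5.3 nM AmpC reagent; cpd preinc 15 min RT; nitrocefin (800 uM stock) to start; A480 q20 s × 4 min; Activity was normalised to no-enzyme and no-compound control wells.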
FMDV inh: blocks foot and mouth disease virus; FMDV antiviral cell-based qHTS; Potency, µM (series often up to 57.9 µM), usual class: inhibitors; 1.2% of 410,000 active; AID 1159524; calls by dose curve; tested in HEK293T cells; note: read-out not given here; nearly all actives have a fitted effect of over 45% in size
HCV confirm: HCV inhibition, cherry-pick confirmation. shares compounds with HCV inh. HCVcc-Cre infectious virus cell assay, luciferase, inhibition. Potency, µM (highest dose often 41.8 µM), usual class: inhibitors. 78% of 640 active. AID 720575; note: nearly all actives have a fitted effect of over 80% in size
HCV cytotox: toxic to HCV host cells, flagging false HCV inhibitors; shares compounds with HCV inh; HCV host cell line cytotoxicity counterscreen; Potency, µM (doses to about 41.8 µM), actives largely listed as inhibitors; 22% of 640 active;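 note: 44 h compound exposure; nearly all actives have a fitted effect of over 55% in size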
Of the large screens only hits and unclear results are named; the others gave an inactive call (follow-up assays come after a bar, where shown); ! = a repeat was not active. Shown are actives, neighbours in structure and some others; about 7.3% of the full set was active somewhere. Unless noted, calls come from the whole dose curve; as a rule, active = well fitted curve in the direction sought with a large enough effect; inconclusive = small, poorly fitted or top-dose-only effect, or another doubt; inactive = no such curve, though single readings can be large; an effect the other way counts as inactive or inconclusive.

COc1ccccc1CC(=O)Nc1cc2oc3ccccc3c2cc1OC	HCV inh 4µM (no result: FMDV inh) | HCV confirm 13µM | HCV cytotox inactive
CC1Cc2ccccc2N1C(=O)c1ccc(N2CCCC2)c([N+](=O)[O-])c1 (stereo not given)	HCV inh 13µM, FMDV inh inconclusive
O=C(NC(Nc1ncc(S(=O)(=O)c2ccc([N+](=O)[O-])cc2)s1)(C(F)(F)F)C(F)(F)F)c1ccc(Cl)cc1	HCMV inh -96, HCV inh 4.5µM, FMDV inh inconclusive | HCV confirm 4.4µM | HCV cytotox 7.9µM
CCOC(=O)c1sc(N2C(=O)c3oc4cc(C)c(C)cc4c(=O)c3C2c2ccc(C)cc2)nc1C (stereo not given)	HCMV inh -111 (no result: HCV inh, AmpC inh no detg)
O=C(CSc1nc(C2CC2)nc2ccccc12)Nc1ccccc1N1CCOCC1	HCMV inh -72, AmpC detergent inconclusive, HCV inh inconclusive, FMDV inh 25µM
O=C(c1ccccc1)C12COc3ccccc3C1ON=C2c1ccccc1 (stereo not given)	none (no result: AmpC detergent, HCV inh, AmpC inh no detg, FMDV inh)
COC(=O)c1ccccc1NC(=O)CCCOc1cc(=O)n(C)c2ccccc12	HCMV inh -99 (no result: AmpC detergent, HCV inh, AmpC inh no detg)
Cc1ccc(-n2nnnc2SCCNS(=O)(=O)c2ccccc2)cc1C	AmpC detergent inconclusive, HCV inh inconclusive (no result: FMDV inh) | HCV confirm 14µM | HCV cytotox inactive
O=C(NCc1ccco1)C1CCN(S(=O)(=O)c2cccc([N+](=O)[O-])c2)CC1	none
Cc1cnc(NC(=O)C2CC(=O)N(c3cccc(Cl)c3)C2)s1 (stereo not given)	HCMV inh -99, HCV inh 3.2µM | HCV confirm 8.9µM | HCV cytotox 3.5µM
O=C(Nc1cccc(NC(=O)c2ccc(-c3ccc(Br)cc3)o2)c1)c1ccco1	HCMV inh inconclusive, HCV inh 6.3µM, AmpC inh no detg inconclusive | HCV confirm 7µM | HCV cytotox inactive
CSc1scc2c1-c1nc(SCC(=O)C(C)(C)C)ncc1CC2	HCMV inh inconclusive, HCV inh 8.9µM | HCV confirm 25µM | HCV cytotox inactive
CCn1cc(Cl)c(C(=O)N2N=C(c3ccc4ccccc4c3)CC2c2ccccc2O)n1 (stereo not given)	HCV inh inconclusive
COc1ccc(CNC(=O)c2ccc3c(=O)n4c(nc3c2)CCCCC4)cc1OC	HCMV inh -74, HCV inh inconclusive, FMDV inh inconclusive | HCV confirm 7.9µM | HCV cytotox inconclusive
COc1ccc(Br)c2c1-c1nc(NC(=O)c3cccc(C)c3)sc1C2	none (no result: HCV inh, AmpC inh no detg)
CC1CCN(C(=O)c2ccc(N3C(=O)C4CCC(C)CC4C3=O)cc2)CC1 (stereo not given)	none
COc1ccc(C(=O)Nn2c(SCC(=O)NCc3ccccc3)nc3ccccc3c2=O)cc1	HCMV inh inconclusive, AmpC detergent inconclusive, FMDV inh inconclusive
Cn1cnnc1Sc1ccc(CN2CCOc3ccc(C4=CCCCC4)cc3C2)o1	none (no result: HCMV inh, AmpC detergent, HCV inh, AmpC inh no detg)
C[C@H]1[C@H](c2ccccc2)Oc2cccc(NCCc3ccccc3)c2S(=O)(=O)N1Cc1cccc(Cl)c1	none (no result: AmpC detergent, HCV inh, AmpC inh no detg, FMDV inh)
Cn1cc(-c2cc3cnc(Nc4ccc5c(c4)OCO5)cc3n2C)cn1	none (no result: AmpC detergent, HCV inh, AmpC inh no detg, FMDV inh)
COc1cccc(C2CC(=O)Nc3cc4c(cc32)OCCO4)c1OC(C)C (stereo not given)	FMDV inh inconclusive
Cc1nc2sccn2c(=O)c1S(=O)(=O)NCC1CCN(Cc2ccc(Cl)cc2)CC1	none (no result: AmpC detergent, HCV inh, AmpC inh no detg)
COc1ccc(NS(=O)(=O)c2ccc3nc(COc4ccc5ccccc5c4)[nH]c3c2)cc1	HCMV inh inconclusive, HCV inh 7.9µM, FMDV inh inconclusive | HCV confirm 20µM | HCV cytotox inactive
COc1cc(-c2noc(-c3ccccc3C(=O)NCc3ccco3)n2)cc(OC)c1OC	AmpC detergent inconclusive, HCV inh 11µM, FMDV inh inconclusive
C=CC(=O)N1C/C(=C/c2ccc(F)cc2)C(=O)/C(=C\c2ccc(F)cc2)C1	HCMV inh -100, HCV inh inconclusive, FMDV inh 8.9µM (no result: AmpC detergent, AmpC inh no detg)
O=c1c(-c2nnc(SCc3ccc(Cl)cc3)o2)cccn1Cc1ccccc1	HCMV inh inconclusive, HCV inh 3.5µM | HCV confirm 13µM | HCV cytotox inconclusive
CCCCN(CC)CCNC(=O)c1cc2c(-c3ccc(Cl)cc3)nn(C)c2s1	HCMV inh -100, HCV inh 2.8µM | HCV confirm 7µM | HCV cytotox inactive
c1ccc(CN2C3=NCCCN3c3ccccc32)cc1	HCV inh inconclusive
CCNc1ccc(C(=O)N/N=C/c2c(C)nn(-c3ccccc3)c2N2CCCC2)cc1[N+](=O)[O-]	AmpC detergent inconclusive, HCV inh inconclusive, FMDV inh inconclusive
N#Cc1ccccc1CSc1ccc(-c2nc3ccccc3[nH]2)cn1	HCV inh 8.9µM (no result: FMDV inh) | HCV confirm inconclusive | HCV cytotox 14µM
Cc1ccc(S(=O)(=O)NCc2ccncc2)c(C)c1C	HCMV inh -83, HCV inh 0.79µM | HCV confirm 0.79µM | HCV cytotox inactive
COc1ccc(NC(=O)c2sc3nc4c(cc3c2N)N2CCC4CC2)cc1OC	FMDV inh inconclusive (no result: HCV inh, AmpC inh no detg)
COCCN1CC(=O)N2C(c3cccc(OC)c3)c3[nH]c4ccccc4c3C[C@H]2C1=O (stereo not given in full)	none
CC1(c2ccc(OCC#N)cc2)C=C(c2ccc(OCC#N)cc2)n2nc(C(F)(F)F)nc2N1 (stereo not given)	HCMV inh -69, HCV inh 8.9µM, AmpC inh no detg inconclusive, FMDV inh inconclusive | HCV confirm 22µM | HCV cytotox inactive
O=C(Nc1ccc2c(c1)oc1ccc(S(=O)(=O)N3CCCC3)cc12)C1CC1	HCMV inh inconclusive, HCV inh inconclusive, AmpC inh no detg inconclusive (no result: FMDV inh)
Cc1ccc(NCC(=O)N/N=C\c2ccc([N+](=O)[O-])o2)cc1	HCMV inh -82, HCV inh 3.2µM (no result: FMDV inh) | HCV confirm 14µM | HCV cytotox inconclusive
O=C(NCc1ccc(Cl)cc1)c1cccnc1	AmpC detergent inconclusive
O=[N+]([O-])c1cc(-c2nnc(Nc3ccc(O)cc3)c3ccccc23)ccc1N1CCOCC1	HCMV inh -69, HCV inh inconclusive, FMDV inh 20µM
Cc1c(NC(=O)COC(=O)c2cc(-c3ccc(-c4ccccc4)cc3)nc3ccccc23)c(=O)n(-c2ccccc2)n1C	HCMV inh -97
CCN(CC)c1ccc(NC(=O)CN2CCN(S(=O)(=O)c3ccc(C(C)C)cc3)CC2)cc1	none (no result: HCV inh, AmpC inh no detg)
NC(=S)NN=Cc1nccc2ccccc12	HCMV inh -98, HCV inh 2.8µM (no result: AmpC detergent, AmpC inh no detg) | HCV confirm 6.3µM | HCV cytotox inconclusive
COC(=O)c1cc(NC(=O)c2cccc(C(F)(F)F)c2)c(=O)oc1C	none
CCc1ccc(C(CNC(=O)c2ccc3c(=O)n(-c4ccccc4F)c(=S)[nH]c3c2)N(C)C)cc1 (stereo not given)	HCMV inh inconclusive, AmpC detergent inconclusive, HCV inh 5µM, FMDV inh inconclusive | HCV confirm 1.4µM | HCV cytotox 31µM
CCOC(=O)c1cc2c(=O)n3ccccc3nc2n(Cc2ccco2)c1=NC(=O)c1ccc(OC)cc1OC	HCV inh inconclusive | HCV confirm inconclusive | HCV cytotox inactive
ON=C1c2cc(OCCN3CCCCC3)ccc2-c2ccc(OCCN3CCCCC3)cc21	HCV inh 3.2µM (no result: HCMV inh) | HCV confirm inconclusive | HCV cytotox inactive
NC(=O)COC(=O)c1c2c(nc3ccccc13)CCCC2	none
O=C(NNC(=O)c1cc(S(=O)(=O)N2CCOCC2)ccc1Cl)c1ccc(F)cc1	none (no result: AmpC detergent, HCV inh, AmpC inh no detg)
Cc1ccc(C2=NCCn3c2c2ccc([N+](=O)[O-])cc2[n+]3[O-])cc1	HCV inh inconclusive | HCV confirm 22µM | HCV cytotox inactive
